Test results reported in PubChem BioAssay AID504444 (National Center for Advancing Translational Sciences (NCATS), 2011).
Among all 360,000 compounds or so, about 7,500 (2.1%) were called active. Another 20% or so got no clear call; they are omitted. The call rests on the fitted dose curve; in most records, active means well fitted inhibition curve with a large enough effect; inconclusive means small, poorly fitted or top-dose-only effect, or effect the other way; inactive means flat fitted curve, though single readings scatter. This excerpt belongs to a sample that is enriched for actives.

Assay: Nrf2 qHTS screen for inhibitors; further: nearly all actives have a fitted effect of over 60% in size
Details: A549 ARE-Fluc reporter, luciferase luminescence, 18-24 h; series mostly up to 46 µM; activity change, negative = inhibition: at the top concentration
Method in brief: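 Nrf2 activity is the BugLite luminescence, read 15 min after reagent at room temperature, following CellTiter-Fluor cytotoxicity readout (30 min, 37C). Compound titrations were applied for 18-24 h to 5000 A549 ARE_Fluc cells/well in 5% FBS OPTI-MEM.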
On the % scale 0 is the no-effect control and ±100 the full control effect; potency means the concentration at half of the fitted maximal effect.

Row | SMILES | activity change, negative = inhibition | Potency
1 | FC(F)(F)c1ccc(-c2cccc3c2C2CC3CCN2Cc2ccccc2)cc1 (stereo not drawn) | -5.75% (inactive) | 
2 | Brc1c(CSc2nncc3ccccc23)nc2ccccn12 |  | 8.2 µM (active)
3 | CCN1CCN(CCCNC(=O)c2ccc3c(c2)sc2nc(-c4ccc(OC)cc4)cn23)CC1 | -26% (inactive) | 
4 | COc1cc(OC)cc(C(=O)Nc2c(C(=O)Nc3ccc(F)cc3)oc3ccccc23)c1 | -7.58% (inactive) | 
5 | Oc1ccc(/C=C/c2c(F)cccc2F)c2cccnc12 | 1.37% (inactive) | 
6 | CC[C@]12c3[nH]c4cc(CCC(=O)N(C)C)ccc4c3CCN1C(=O)[C@@H](CC(=O)NCCCn1ccnc1)C[C@@H]2C(=O)N1CCN(C(=O)C2CC2)CC1 | 2.04% (inactive) | 
7 | CN(Cc1cnccn1)C(=O)c1cc(COc2cccc(C(F)(F)F)c2)on1 | 4.98% (inactive) | 
8 | O=C(CSc1nc2ccccc2c(=O)n1CCCO)N1CCc2ccccc21 | 11.1% (inactive) | 
9 | CCOc1ccccc1NC(=S)C(=C([O-])c1ccc2c(c1)OCCO2)[n+]1ccc(CC)cc1 | 4.22% (inactive) | 
10 | COc1ccc(S(=O)(=O)N2CCc3ccccc32)cc1C(=O)Nc1cc(S(C)(=O)=O)ccc1Cl | 9.36% (inactive) | 
11 | CCOC(=O)/C(C#N)=C/c1ccc(N2CCCCC2)cc1 | 27.1% (inactive) | 
12 | O=C(N/N=C/c1cccc([N+](=O)[O-])c1)c1ccncc1 | 1.68% (inactive) | 
13 | COC(=O)c1c(NC(=O)CSc2nncs2)sc2c1CCCCC2 |  | 18.4 µM (active)
14 | O=C(C(c1ccccc1)c1ccccc1)N1CCN(CC(O)COc2ccccc2)CC1 (stereo not drawn) | -7.54% (inactive) | 
15 | CCCCN1CC(COc2ccccc2)Oc2cccc(F)c2S1(=O)=O (stereo not drawn) | -1.14% (inactive) | 
16 | COc1cc(/C=C/CNC[C@H]2O[C@@H](n3cnc(C(N)=O)n3)[C@H](O)[C@@H]2O)ccc1O | -6.54% (inactive) | 
17 | O=S(=O)(c1ccc2c(c1)OCCO2)N1CCN(S(=O)(=O)c2cc(F)ccc2F)CC1 | 4.79% (inactive) | 
18 | O=C(Nc1cccc(Cl)c1N1CCOCC1)c1ccc2c(c1)OCCO2 |  | 23.1 µM (active)
19 | CCOC(=O)N1CCN(C(=O)c2ccc(S(=O)(=O)Nc3cccc(C(F)(F)F)c3)cc2)CC1 |  | 18.4 µM (active)
20 | CCOC(=O)c1ccccc1C(=O)N1CCOCCOCCOCC1 | 14.3% (inactive) | 

Row | SMILES | activity change, negative = inhibition | Potency
21 | C=CC[C@@H](CC(=O)N[C@H](CO)Cc1ccccc1)C(=O)N[C@@H](COC(=O)[C@@H](CC=C)Cc1ccc(F)cc1)Cc1c[nH]c2ccccc12 | 5.43% (inactive) | 
22 | Cc1cc(-c2ccc(C)c(S(=O)(=O)NC(C)Cc3ccco3)c2)on1 (stereo not drawn) |  | 18.4 µM (active)
23 | COc1ccc(CNC(=O)C(NS(=O)(=O)c2cccc3nsnc23)C(C)C)cc1 (stereo not drawn) | -4.3% (inactive) | 
24 | CCOC(=O)CCC(NC(=O)c1ccc(CNc2nc3cc(C(F)(F)F)ccc3nc2C(=O)OCC)cc1)C(=O)OCC (stereo not drawn) | -15.4% (inactive) | 
25 | N#C/C(=C\C1=C(N2CCOCC2)C(=C\c2ccccc2)/CC1)C(=O)Nc1ccccc1F | -14.6% (inactive) | 
26 | CC[C@@]1(C(=O)OC)N[C@H](CN(C)C(C)=O)[C@@H]2C(=O)N(C)C(=O)[C@@H]21 | -0.744% (inactive) | 
27 | Cc1cccc(CSc2nc3ccncc3n2Cc2ccc(C(=O)O)cc2)c1 | 6.25% (inactive) | 
28 | COc1ccc(CCN2CC(C(=O)OCC(=O)NCc3ccccc3Cl)CC2=O)cc1OC (stereo not drawn) | 4.36% (inactive) | 
29 | CC(C)(C)c1ccc(Oc2ccc(N)cc2)cc1 |  | 4.11 µM (active)
30 | Cc1ccc(-c2noc(CSc3nnc(-c4ccc(Cl)cc4)n3C)n2)cc1 | -23.8% (inactive) | 
31 | CCc1nn(CC(=O)Nc2cc(C)cc(C)c2)c(=O)c2cc3sccc3n12 | 9.2% (inactive) | 
32 | CC1CC2=C(CC1/C=N/NC(N)=S)C(C)(C)CCC2 (stereo not drawn) |  | 23.1 µM (active)
33 | O=C1CCCC2=C1[C@@]1(CCC(c3ccccc3)C1)N=C(Nc1nc3ccccc3o1)N2 (stereo partly drawn) | -25.3% (inactive) | 
34 | COc1ccccc1CNC(=O)C(Cc1ccccc1)NS(=O)(=O)c1ccc2c(c1)oc(=O)n2C (stereo not drawn) | 18.2% (inactive) | 
35 | C(=N\N1CCN(c2ccccn2)CC1)/C1=C(N2CCOCC2)C(=C/c2ccccc2)/CC1 | 2.38% (inactive) | 
36 | CCOc1ccc(NC(=S)N2CCC(NC(=O)c3ccccc3)CC2)cc1 | 2.87% (inactive) | 
37 | Cc1ccc(C)c(Cn2c(C(=O)O)c(CNCc3cccs3)c3ccccc32)c1 | -15.6% (inactive) | 
38 | CC(=O)NCCNC(=O)c1cc(-c2cccc3ccccc23)nc2ccccc12 | 7.96% (inactive) | 
39 | O=C(COc1ccccc1F)NNC(=O)c1cc(Br)ccc1Cl | 2.26% (inactive) | 
40 | CC[C@]1(C(=O)OC)[C@H]2C(=O)N(Cc3ccccc3)C(=O)[C@H]2[C@H]2CN=C(SCc3ccc(C#N)cc3)N21 | -2.24% (inactive) | 

Row | SMILES | activity change, negative = inhibition | Potency
41 | C#CCOCCOCCOCCNc1nc(N2CCN(C(=O)Cn3cc(CCO)nn3)CC2)nc(N2CCN(C(=O)[C@H](CCCCN)n3cc(CCCC)nn3)CC2)n1 | 6.59% (inactive) | 
42 | N#Cc1nc(COc2ccc(-c3ccccc3)cc2)oc1NCc1cccnc1 |  | 13 µM (active)
43 | Cc1nc2sc3c(c2c(=O)n1NC(=O)CCl)CCCC3 | -11.4% (inactive) | 
44 | COc1ccc(Cn2c(C(=O)O)c(CNCc3cccc(OC)c3)c3ccc(C)cc32)cc1 | -21.6% (inactive) | 
45 | CC1CCc2[nH]c3ccc(C(=O)N(C)CC(=O)Nc4cccc(F)c4)cc3c2C1 (stereo not drawn) | 2.56% (inactive) | 
46 | Cc1ccc(NC(=O)C2CCC(C(C)(C)C)CC2)cc1S(=O)(=O)N1CCOCC1 (stereo not drawn) |  | 20.6 µM (active)
47 | CN(C)CCNC(=O)Nc1cccc(Cl)c1Cl | -2.8% (inactive) | 
48 | COC(=O)c1c(NC(=O)c2ccc(Cl)c(Cl)c2)sc2c1CCCC2 | 11.6% (inactive) | 
49 | O=C(CCCn1c(SCC(=O)c2ccc(F)cc2)nc2ccccc2c1=O)NCc1ccco1 |  | 25.9 µM (active)
50 | O=C(Nc1ccc(S(=O)(=O)NCC2CCCO2)cc1)c1ccc(F)cc1 (stereo not drawn) |  | 11.6 µM (active)
51 | CN1CCN(C(=O)c2ccc(-c3ccc(Br)cc3)o2)CC1 | 11.3% (inactive) | 
52 | COc1cc(C(=O)N2CCN(S(=O)(=O)c3ccc(C(C)C)cc3)CC2)ccc1OCC(=O)N1CCOCC1 | 2.4% (inactive) | 
53 | CC(=O)c1nc2ccccc2n1Cc1ccccc1 | 16% (inactive) | 
54 | COc1cc(/C=N/NC(=O)c2ccccc2)ccc1OS(=O)(=O)c1ccccc1 | 0.205% (inactive) | 
55 | CSC(=S)N/N=C/c1c[nH]c2ccccc12 | 3.83% (inactive) | 
56 | CC(=O)N1CCCc2cc(S(=O)(=O)CCC(=O)N3CCN(c4ccccc4)CC3)ccc21 | -18.6% (inactive) | 
57 | O=C1c2ccccc2C2=Nc3ccccc3SC(c3ccccc3F)C12 (stereo not drawn) |  | 23.1 µM (active)
58 | CCN1CCN(CCNC(=O)c2ccc(/C=C3/Sc4ccccc4N(Cc4cccc(C)c4)C3=O)cc2)CC1 | 6.25% (inactive) | 
